About 83,000 compounds went through this panel and 20% of them were active in at least one assay; those are over-represented in the sample as a whole.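 Testing used 96-well plates and a 48-hour single-concentration exposure. Example: -40 means 40% of the starting cells died.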 Unmarked numbers belong to inactive results. Active and inactive are the calls of the source. Rule for the calls: active = growth percent below 10; inactive = the rest.

Among the test systems are HCT-15 colon; HT29 colon; SNB-75 CNS; SNB-19 CNS; U251 CNS; PC-3 prostate; SK-MEL-5 melanoma; UACC-62 melanoma; LOX IMVI melanoma; SK-MEL-28 melanoma; SK-MEL-2 melanoma; EKVX NSCLC; SN12C renal; UO-31 renal; TK-10 renal; ACHN renal; CAKI-1 renal; A498 renal; CCRF-CEM leukemia; MOLT-4 leukemia.
What all share (experiment): NCI-60 one-dose screen, 48 h (100 = growth as untreated, 0 = no growth, -100 = all killed)
Holding throughout (details): 10 µM unless noted

On to `COc1cc2nc(Cl)nc(Nc3cccc(C4=Nc5c(N)nc(N)nc5NC(c5ccc6c(c5)OCO6)C4)c3)c2cc1OC` (stereo not given), for which the growth is 33.2% in the experiment with HCT-15 colon; 68.9% in the experiment with HT29 colon; 82.2% in the experiment on SNB-75 CNS; 78.4% in the experiment with SNB-19 CNS; 8.17% (active) in the experiment on U251 CNS; 63.6% in the experiment with PC-3 prostate. The growth in the experiment on SK-MEL-5 melanoma is 72.1%; in the experiment with UACC-62 melanoma, 94.8%; in the experiment with LOX IMVI melanoma it was 52.6%; in the experiment on SK-MEL-28 melanoma, 106%; in the experiment with SK-MEL-2 melanoma, 85.2%; with EKVX NSCLC, 86.1%. Also, the growth with SN12C renal is 78.6%; with UO-31 renal, 86%; in the experiment with TK-10 renal it was 113%; in the experiment on ACHN renal, 94%; with CAKI-1 renal, 82.8%; in the experiment with A498 renal, 105%. The results for the growth in the experiment on CCRF-CEM leukemia and in the experiment with MOLT-4 leukemia were 26.8% and 27%, respectively.

Consider `Clc1nc2ccccc2nc1-c1nnc(C2CCCCC2)o1`, for which the growth with HCT-15 colon was 71.7%; in the experiment on HT29 colon, 109%; with SNB-75 CNS, 97.2%; with SNB-19 CNS, 98.7%; in the experiment with U251 CNS it was 97.9%; in the experiment with PC-3 prostate, 95.8%. For the same molecule, the growth in the experiment on SK-MEL-5 melanoma is 98.8%; in the experiment with UACC-62 melanoma it was 96.4%; with LOX IMVI melanoma, 66.6%; in the experiment with SK-MEL-28 melanoma it was 104%; in the experiment on SK-MEL-2 melanoma it was 102%; in the experiment on EKVX NSCLC, 98.8%. Further, the growth with SN12C renal was 101%; with UO-31 renal, 92.7%; in the experiment on TK-10 renal, 105%; in the experiment with ACHN renal it was 99.2%; with CAKI-1 renal, 89.5%; with A498 renal, 89.3%. Besides, the growth was 84.9% in the experiment with CCRF-CEM leukemia and 109% in the experiment on MOLT-4 leukemia.

In the case of `COc1cc(OC)c(/C=C/S(=O)(=O)Cc2ccc(OC)c(NC(=O)CCC(=O)NO)c2)c(OC)c1`, the growth with HCT-15 colon is 8.57% (active); in the experiment with HT29 colon, 3.2% (active); with SNB-75 CNS, 31.6%; in the experiment on SNB-19 CNS it was 23%; in the experiment with U251 CNS, 14.6%; in the experiment on PC-3 prostate it was 28.7%. Further, the growth in the experiment on SK-MEL-5 melanoma is -31.6% (active); in the experiment with UACC-62 melanoma it was 13.8%; in the experiment on LOX IMVI melanoma, 10.4%; in the experiment on SK-MEL-28 melanoma, 60%; in the experiment on SK-MEL-2 melanoma, 46.6%; in the experiment on EKVX NSCLC, 36.1%. For the same molecule, the growth in the experiment on SN12C renal is 22.7%; in the experiment with UO-31 renal, 34.1%; in the experiment on TK-10 renal, 64.4%; in the experiment on ACHN renal it was 28.1%; in the experiment on CAKI-1 renal, 25.3%; with A498 renal, -20.8% (active). Besides, the growth with CCRF-CEM leukemia is 11.5%; in the experiment on MOLT-4 leukemia it was 17.2%.

Consider `Cc1ccc(C2=Nn3c(nnc3-c3ccccc3)SC2)cc1`, for which the growth with HCT-15 colon was 23%; in the experiment with HT29 colon, 4.8% (active); in the experiment on SNB-75 CNS, -4.24% (active); in the experiment with SNB-19 CNS, 31.4%; in the experiment with U251 CNS, 25.5%; in the experiment on PC-3 prostate it was 35.2%. Also, the growth in the experiment with SK-MEL-5 melanoma was 21.5%; in the experiment with UACC-62 melanoma, 41.4%; in the experiment on LOX IMVI melanoma it was 49%; in the experiment on SK-MEL-28 melanoma, 76.2%; in the experiment with SK-MEL-2 melanoma it was -14.8% (active); with EKVX NSCLC, 39.3%. In addition, the growth in the experiment with SN12C renal is 47.5%; with UO-31 renal, 43.1%; in the experiment on TK-10 renal, 48.3%; with ACHN renal, 52.1%; with CAKI-1 renal it was 34.4%; in the experiment on A498 renal, -12.4% (active). Also, the figures for the growth in the experiment with CCRF-CEM leukemia and in the experiment on MOLT-4 leukemia were 23.6% and 44.4%, respectively.

As for `C=C1CC[C@@H]2[C@](C)(CO)[C@H](O)CC[C@@]2(C)[C@@H]1C/C(O)=C1\CCOC1=O`, the growth with HCT-15 colon is 90.9%; in the experiment with HT29 colon it was 96.5%; in the experiment with SNB-75 CNS it was 96.4%; with SNB-19 CNS, 97.9%; in the experiment on U251 CNS, 88.2%; in the experiment on PC-3 prostate, 99.7%. For the same molecule, the growth is 101% in the experiment with SK-MEL-5 melanoma; 88.9% in the experiment with UACC-62 melanoma; 72.9% in the experiment with LOX IMVI melanoma; 108% with SK-MEL-28 melanoma; 103% in the experiment with SK-MEL-2 melanoma; 102% in the experiment on EKVX NSCLC. The growth in the experiment on SN12C renal was 86.8%; in the experiment with UO-31 renal, 99.4%; in the experiment on TK-10 renal it was 114%; with ACHN renal it was 101%; in the experiment with CAKI-1 renal, 101%; in the experiment on A498 renal, 94.4%. Further, the values for the growth with CCRF-CEM leukemia and with MOLT-4 leukemia were 60.2% and 104%, respectively.

As for `Cc1ccc(-c2nnc(SCc3ccc(O)c4ncccc34)n2-c2ccccc2)cc1`, the growth in the experiment with HCT-15 colon was 6.13% (active); in the experiment with HT29 colon it was 36%; in the experiment with SNB-75 CNS, -5.25% (active); with SNB-19 CNS, 9.09% (active); in the experiment with U251 CNS it was -2.5% (active); in the experiment on PC-3 prostate, 5.96% (active). For the same molecule, the growth is -28.2% (active) in the experiment with SK-MEL-5 melanoma; -27.7% (active) in the experiment with UACC-62 melanoma; 3.35% (active) in the experiment on LOX IMVI melanoma; 23% with SK-MEL-28 melanoma; -0.952% (active) with SK-MEL-2 melanoma; 10.7% in the experiment on EKVX NSCLC. Further, the growth was 15.1% in the experiment with SN12C renal; -12.8% (active) in the experiment with UO-31 renal; 7.85% (active) in the experiment on TK-10 renal; 8.47% (active) in the experiment with ACHN renal; 9.59% (active) in the experiment with CAKI-1 renal; 26% with A498 renal. The growth with CCRF-CEM leukemia was 8.76% (active); with MOLT-4 leukemia, 8.15% (active).

Turning to `CC(=O)N1C(=S)NC(=O)C1CC(C)C` (stereo not given), the growth in the experiment on HCT-15 colon is 99.7%; in the experiment with HT29 colon it was 115%; in the experiment on SNB-75 CNS, 103%; in the experiment on SNB-19 CNS, 102%; in the experiment on U251 CNS it was 101%; in the experiment on PC-3 prostate it was 106%. Besides, the growth in the experiment on SK-MEL-5 melanoma is 106%; in the experiment with UACC-62 melanoma, 93.7%; in the experiment with LOX IMVI melanoma, 95.5%; in the experiment with SK-MEL-28 melanoma, 101%; in the experiment with SK-MEL-2 melanoma, 102%; in the experiment with EKVX NSCLC, 102%. The growth in the experiment with SN12C renal was 101%; in the experiment on UO-31 renal it was 93.2%; in the experiment with TK-10 renal, 100%; in the experiment on ACHN renal, 105%; in the experiment on CAKI-1 renal it was 96.3%; in the experiment on A498 renal, 109%. The growth with CCRF-CEM leukemia is 103%; in the experiment on MOLT-4 leukemia it was 105%.

Turning to `C[C@H](CCC(=O)NCc1ccc(C(=O)Nc2ccccc2N)cc1)[C@H]1CC[C@H]2[C@@H]3[C@@H](O)C[C@@H]4C[C@H](O)CC[C@]4(C)[C@H]3CC[C@]12C`, the growth in the experiment with HCT-15 colon is 88.3%; in the experiment on HT29 colon it was 48.1%; with SNB-75 CNS, 91.5%; with SNB-19 CNS it was 73.1%; in the experiment with U251 CNS, 64.3%; in the experiment with PC-3 prostate, 42.4%. Also, the growth was 63.3% with SK-MEL-5 melanoma; 36.7% with UACC-62 melanoma; 59.6% in the experiment on LOX IMVI melanoma; 63.6% in the experiment with SK-MEL-28 melanoma; 68.8% with SK-MEL-2 melanoma; 69.4% in the experiment on EKVX NSCLC. Further, the growth was 69.5% in the experiment on SN12C renal; 56.7% in the experiment on UO-31 renal; 54.8% in the experiment on TK-10 renal; 92.9% with ACHN renal; 58.4% in the experiment with CAKI-1 renal; 59.5% in the experiment with A498 renal. Besides, the growth in the experiment with CCRF-CEM leukemia is 7.16% (active); in the experiment with MOLT-4 leukemia it was 10.7%.

The values are drawn from PubChem BioAssay (NCI).
